According to PubChem BioAssay (Tox21):
Records with an inconclusive call do not appear. Activity calls are given as the source filed them. The call rests on the fitted dose curve.

What follows are compounds tested against Thyrotropin receptor (Homo sapiens) (UniProt P16473) (assay: qHTS assay to identify small molecule antagonists of the thyroid stimulating hormone receptor (TSHR) signaling pathway (AID 1259385; further: nearly all actives have a fitted effect of over 20% in size)). Conditions: TSHR-HEK293 cAMP HTRF, TSH-stimulated antagonist mode; series mostly up to 92.4 µM.
Sequence of Thyrotropin receptor (Homo sapiens) (P16473 whole entry, looked up): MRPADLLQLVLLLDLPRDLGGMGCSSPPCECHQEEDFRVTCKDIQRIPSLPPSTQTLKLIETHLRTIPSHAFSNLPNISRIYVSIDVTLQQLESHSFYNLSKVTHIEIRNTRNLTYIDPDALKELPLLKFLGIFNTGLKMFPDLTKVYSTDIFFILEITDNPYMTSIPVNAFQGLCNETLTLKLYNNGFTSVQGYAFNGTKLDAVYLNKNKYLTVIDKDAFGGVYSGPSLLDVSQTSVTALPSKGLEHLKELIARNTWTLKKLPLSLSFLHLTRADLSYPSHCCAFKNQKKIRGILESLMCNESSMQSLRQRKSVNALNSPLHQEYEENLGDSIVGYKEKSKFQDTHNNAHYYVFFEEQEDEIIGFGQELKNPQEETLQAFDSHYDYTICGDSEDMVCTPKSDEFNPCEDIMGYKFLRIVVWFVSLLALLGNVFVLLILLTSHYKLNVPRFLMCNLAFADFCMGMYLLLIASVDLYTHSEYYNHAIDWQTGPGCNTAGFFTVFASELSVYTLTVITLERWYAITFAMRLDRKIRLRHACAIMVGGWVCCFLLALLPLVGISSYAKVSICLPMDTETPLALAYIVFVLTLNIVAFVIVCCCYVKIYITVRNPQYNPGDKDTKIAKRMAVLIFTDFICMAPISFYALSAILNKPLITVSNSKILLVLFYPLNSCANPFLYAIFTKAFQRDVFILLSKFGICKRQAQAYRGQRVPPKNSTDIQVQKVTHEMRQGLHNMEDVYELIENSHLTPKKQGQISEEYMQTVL
From the text: U.S. Tox21 Program National Center for Advancing Translational Sciences [NCATS] NIH Chemical Genomics Center [NCGC] U.S. Environmental Protection Agency [EPA] National Institutes of Environmental Health Sciences [NIEHS] National Toxicology Program [NTP] U.S. Food and Drug Administration [FDA] Tox21 Assay Overview: TSHR is the receptor for thyrotropin (thyroid stimulating hormone or TSH), a member of the glycoprotein hormone family. TSH is released by the anterior pituitary gland and is the main regulator of thyroid gland growth and development. Upon binding circulating thyrotropin, a G-protein signal cascade activates adenylyl cyclase and […] cAMP concentration is increased. cAMP is a key second messenger involved extensively in cellular signal transduction pathways associated with the majority of G-protein coupled receptors (GPCRs). The activation of these GPCRs by neurotransmitters, lipids, nucleotides, peptides and hormones results in the activation or the inhibition of plasma membrane-bound adenylate cyclase through heterotrimeric G-proteins. A cell-based TSHR assay can be used to screen chemical compounds that modulate TSHR either in agonist or antagonist mode.
Tox21 Assay Protocol Summary: TSHR-Hek293 cells were dispensed at 800 cells/4uL/well in 1536-well white plates using a Multidrop dispenser. After the assay plates were incubated at a 37C/5% CO2 incubator for 18 hrs, 23 nL of compounds dissolved in DMSO, positive controls or DMSO only was transferred to the assay plate by a pin tool, followed by 1 ul medium containing Ro20-1724. For the antagonist mode screening, 1 uL of TSH was added on the top of the cell/compound mixtures to achieve a final agonist concentration of 1.5 ng/mL. After 30 min of incubation at room temperature, 2.5 ul/well of cAMP-d2 and 2.5 ul/well of anti-cAMP-cryptate were added respectively into the assay plates using a Flying Reagent Dispenser. The plates were incubated at room temperature for 1 hr. The fluorescence intensity in the plates was measured using an Envision plate reader. Each test compound was measured at 15 concentrations and in triplicates.
On the % scale 0 is the no-effect control and ±100 the full control effect.

| Compound | outcome | activity change, negative = inhibition |
| --- | --- | --- |
| C[C@]12CCC(=O)C=C1CC[C@H]1[C@@H]3CC[C@](O)(C(=O)CO)[C@@]3(C)C[C@H](O)[C@@]12F | inactive |  |
| CC1(C)Cc2cccc(N)c2O1 | inactive |  |
| CC(C)C1OCCN1CCOC(=O)NCCCCCCNC(=O)OCCN1CCOC1C(C)C (stereo not given) | inactive |  |
| OC[C@H]1O[C@@H](O[C@@H]2[C@@H](CO)O[C@](O)(CO)[C@H]2O)[C@H](O)[C@@H](O)[C@H]1O | inactive |  |
| O=C1NC(c2ccccc2)(c2ccccc2)C(=O)N1COP(=O)(O)O | inactive |  |
| C#CCN[C@@H]1CCc2ccccc21 | inactive |  |
| N#CCC(=O)NN | inactive |  |
| CC(N)CCCC(C)(C)O (stereo not given) | inactive |  |
| CCC(C)C(=O)OCCc1ccccc1 (stereo not given) | inactive |  |
| OCC1(CO)COCOC1 | inactive |  |
| O=C[O][Al]([O]C=O)[O]C=O | inactive |  |
| ONc1ccccc1 | inactive |  |
| CCCCCC(C)O (stereo not given) | inactive |  |
| CC(=O)O[C@H]1C[C@@H]2CC[C@@]1(C)C2(C)C | inactive |  |
| Cn1c(=O)c2[nH]c(Br)nc2n(C)c1=O | inactive |  |
| N[C@@H](Cc1ccc(O)cc1)C(=O)O |  | 3.38% [at 8.39 µM] (inactive) |
| CC1=C(O)C(=O)C(C)O1 (stereo not given) | inactive |  |
| O=C1OCCO1 | inactive |  |
| CC1=NN(c2ccc(S(=O)(=O)O)cc2)C(=O)C1 | inactive |  |
| COc1ccc2c(c1)c1c3n2CCN(C)C3=NCC1 | inactive |  |

| Compound | outcome | activity change, negative = inhibition |
| --- | --- | --- |
| Nc1nc(-c2ccccc2)c(Br)c(=O)[nH]1 | inactive |  |
| O/N=C/C=N/O | inactive |  |
| NCC1(Cc2noc(=O)[nH]2)CCCCC1 | inactive |  |
| CC1=C(C(=O)O)N2C(=O)[C@@H](NC(=O)[C@H](N)C3=CCC=CC3)[C@H]2SC1 | inactive |  |
| C[C@@H](O)C(=O)O | inactive |  |
| CC(C)OC(=O)CCC(=O)OC(C)C | inactive |  |
| C=CCSSCCC | inactive |  |
| CC(C)OC(=O)OCOP(=O)(CO[C@H](C)Cn1cnc2c(N)ncnc21)OCOC(=O)OC(C)C | inactive |  |
| CC(=O)C(C)O (stereo not given) | inactive |  |
| C=CCOC(=O)CCCCCC | inactive |  |
| CC1c2ccccc2CN1NC(=O)c1ccc(Cl)c(S(N)(=O)=O)c1 (stereo not given) | inactive |  |
| CC1CC(=O)CC(C)(C)C1 (stereo not given) | inactive |  |
| CCO[Si](CC)(OCC)OCC | inactive |  |
| CC(O)CC(C)O (stereo not given) | inactive |  |
| CCCC(=O)OCCC(C)CCC=C(C)C (stereo not given) | inactive |  |
| CO[C@@]1(NC(=O)Cc2cccs2)C(=O)N2C(C(=O)O)=C(COC(N)=O)CS[C@@H]21 | inactive |  |
| CCCCOC(=O)C(C)O (stereo not given) | inactive |  |
| CC(C)Nc1ccccc1 | inactive |  |
| CN(C)CCOC(=O)C(c1ccccc1)C1(O)CCCC1 (stereo not given) | inactive |  |
| CC/C(C)=N\O[Si](C)(O/N=C(\C)CC)O/N=C(\C)CC | inactive |  |
